The test system of one assay is GRK1. As to conditions: concentration: 1 μM, replicates: in singlicate; n = 1.
Another assay deals with T1, GRK2.
T1 construct: gene ADRBK1
As to conditions: concentration: 1 μM, replicates: in singlicate; n = 1.

The next assay concerns T2, GRK3.
T2 construct: gene ADRBK2
As to conditions: concentration: 1 μM, replicates: in singlicate; n = 1.

In a further assay the test system is GRK4. The conditions noted are these: concentration: 1 μM, replicates: in singlicate; n = 1.
A further assay concerns GRK7. The conditions noted are these: concentration: 1 μM, replicates: in singlicate; n = 1.
The test system of the next assay is GSK3A. As to conditions: concentration: 1 μM, replicates: in singlicate; n = 1.
Another assay concerns GSK3B. The conditions noted are these: n = 1.
A further assay has as its system T3, HASPIN.
T3 construct: gene GSG2
The conditions noted are these: concentration: 1 μM, replicates: in singlicate; n = 1.

In another assay the test system is HCK. As to conditions: concentration: 1 μM, replicates: in singlicate; n = 1.
Another assay has as its system HIPK1. The conditions noted are these: concentration: 1 μM, replicates: in singlicate; n = 1.
Setting [1] is: concentration: 1 μM, replicates: in singlicate.

Read-outs that look alike come from different tables or passages of the source.
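Note: KINOMEscan kinase panel screen.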

On to `Oc1ccc2ncnc(Nc3ccc(OCc4ccccc4)cc3)c2c1` [GI262866], for which the “%Inh” value in the assay with GRK1 came to 7%; in the assay with GRK2 it was 0%; in the assay with GRK3 it was 6%; in the assay on GRK4, 18%; in the assay on GRK7, 0%; in the assay on GSK3A, 0%. Besides, the “%Inh” value in the assay on GSK3B (setting [1]) was found to be 0%; in the assay on HASPIN, 17%; in the assay on HCK, 0%; in the assay on HIPK1 it was 0%.
On to `Cl.Cn1ccc(-c2cccc(Nc3ccnc4cc(-c5nccs5)ccc34)c2)n1` [GW525701], for which the “%Inh” value came to 1% with GRK1; 0% in the assay with GRK2; 64% with GRK3; 0% in the assay on GRK4; 0% in the assay with GRK7; 0% in the assay with GSK3A. Further, the “%Inh” value in the assay on GSK3B (setting [1]) was 12%; in the assay with HASPIN, 8%; in the assay with HCK, 0%; in the assay on HIPK1 it was 0%.
Regarding `Fc1ccc(-c2ncn(CCCNCc3ccccc3)c2-c2ccncc2)cc1`, the “%Inh” value in the assay with GRK1 was 12%; in the assay on GRK2, 0%; in the assay on GRK3, 0%; in the assay with GRK4, 12%; with GRK7, 5%; in the assay with GSK3A, 8%. Further, the “%Inh” value came to 28% with GSK3B (setting [1]), 12% in the assay on HASPIN, 7% in the assay with HCK and 25% in the assay with HIPK1.
In the case of `CCC(CC)(CC)n1cnc2c(N)ncnc21` [SKF-97620], the “%Inh” value with GRK1 was 40%; in the assay on GRK2 it was 16%; in the assay with GRK3 it was 0%; in the assay with GRK4 it was 8%; with GRK7, 14%; in the assay with GSK3A it was 0%. Besides, the “%Inh” value in the assay with GSK3B (setting [1]) is recorded as 35%; in the assay on HASPIN it was 9%; with HCK, 9%; in the assay on HIPK1, 17%.
Consider `FC(F)(F)c1ccc(-c2cc(-c3c[nH]nc3-c3ccccn3)ccn2)cc1` [GW599550], for which the “%Inh” value is on record as 0% with GRK1; 0% in the assay with GRK2; 33% in the assay with GRK3; 14% with GRK4; 4% in the assay with GRK7; 19% in the assay with GSK3A. Also, the “%Inh” value in the assay on GSK3B (setting [1]) is given as 0%; in the assay with HASPIN, 14%; with HCK, 0%; in the assay on HIPK1, 0%.
On to `CS(=O)(=O)CCNCc1ccc(-c2ccc3ncnc(Nc4ccc(OCc5ccccc5)c(Cl)c4)c3c2)o1.Cl` [GW574783], for which the “%Inh” value with GRK1 was found to be 2%; with GRK2, 1%; in the assay with GRK3, 20%; with GRK4, 0%; in the assay on GRK7 it was 0%; in the assay on GSK3A, 8%. Further, the “%Inh” value came to 1% with GSK3B (setting [1]), 30% with HASPIN, 18% in the assay with HCK and 0% in the assay on HIPK1.
On to `Nc1nc(-c2ccccn2)c(-c2ccnc3ccccc23)s1` [GW548057], for which the “%Inh” value turned out to be 1% in the assay on GRK1; 0% with GRK2; 58% with GRK3; 0% in the assay on GRK4; 0% with GRK7; 8% in the assay on GSK3A. Also, the “%Inh” value in the assay with GSK3B (setting [1]) is recorded as 5%; in the assay on HASPIN it was 26%; with HCK, 4%; in the assay with HIPK1, 17%.
With `Nc1n[nH]c2nnc(-c3ccccc3)cc12` [SB-517389], the “%Inh” value in the assay on GRK1 stood at 0%; with GRK2 it was 0%; with GRK3, 0%; with GRK4 it was 0%; in the assay with GRK7, 0%; in the assay on GSK3A, 71%. Further, the “%Inh” value was 19% with GSK3B (1 µM), 0% in the assay with HASPIN, 0% in the assay with HCK and 56% in the assay on HIPK1.
In the case of `COC(=O)c1c(-c2ccccc2)c2cc(Cl)ccc2c(=O)n1Cc1ccc(S(C)(=O)=O)cc1`, the “%Inh” value with GRK1 was 0%; in the assay with GRK2, 0%; in the assay on GRK3, 15%; in the assay on GRK4, 12%; in the assay with GRK7, 15%; in the assay with GSK3A, 0%. For the same molecule, the “%Inh” value came to 0% with GSK3B (setting [1]), 27% in the assay with HASPIN, 14% with HCK and 14% in the assay with HIPK1.
With `Cc1ccc(NC(=O)c2cccc(C#N)c2)cc1-c1ccc(C(=O)Nc2ccncc2)cc1` [GSK1398463], the “%Inh” value was determined as 0% with GRK1; 0% in the assay on GRK2; 20% with GRK3; 11% in the assay with GRK4; 0% in the assay with GRK7; 20% in the assay with GSK3A. For the same molecule, the “%Inh” value is 9% with GSK3B (setting [1]), 0% with HASPIN, 37% with HCK and 0% in the assay on HIPK1.
For the molecule `Cn1ccc2ncnc(Nc3ccc(Oc4cccc(Cl)c4)c(Cl)c3)c21`, the “%Inh” value with GRK1 is 25%; in the assay on GRK2 it was 51%; in the assay on GRK3, 0%; in the assay with GRK4, 7%; in the assay with GRK7, 20%; in the assay with GSK3A, 22%. For the same molecule, the “%Inh” value in the assay on GSK3B (setting [1]) was determined as 23%; with HASPIN, 21%; in the assay with HCK, 25%; in the assay with HIPK1, 32%.
Regarding `CCc1nc(-c2cccc(C)c2)c(-c2ccnc(NC(=O)c3ccccc3)c2)s1`, the “%Inh” value in the assay with GRK1 turned out to be 0%; in the assay on GRK2, 25%; in the assay with GRK3, 7%; in the assay on GRK4 it was 0%; in the assay on GRK7 it was 17%; in the assay on GSK3A, 0%. Moreover, the “%Inh” value in the assay with GSK3B (setting [1]) is given as 0%; with HASPIN it was 0%; in the assay on HCK it was 27%; in the assay on HIPK1 it was 25%.
Take `O=C(Nc1ccccc1F)NC1CCN(c2ccnc(Nc3ccc(F)cc3)n2)C1` (centres unmarked) [GSK1379722]: the “%Inh” value in the assay with GRK1 came out at 0%; with GRK2, 0%; in the assay on GRK3 it was 57%; in the assay on GRK4, 0%; in the assay on GRK7, 0%; with GSK3A, 0%. Moreover, the “%Inh” value turned out to be 8% in the assay on GSK3B (setting [1]), 0% in the assay with HASPIN, 0% with HCK and 0% with HIPK1.
As for `Cl.c1ccc(Cn2ncc3cc(Nc4ncnc5ccccc45)ccc32)cc1` [GW273749], the “%Inh” value was determined as 0% in the assay with GRK1; 0% in the assay on GRK2; 0% in the assay on GRK3; 0% in the assay with GRK4; 0% in the assay with GRK7; 10% in the assay with GSK3A. For the same molecule, the “%Inh” value with GSK3B (setting [1]) stood at 14%; with HASPIN, 8%; in the assay on HCK, 0%; in the assay with HIPK1 it was 0%.
On to `Nc1nc(-c2ccc3c(N)n[nH]c3c2)cc(N2CCC[C@@H](C(=O)Nc3ccccc3)C2)n1.O=C(O)C(F)(F)F.O=C(O)C(F)(F)F` [GSK2288359], for which the “%Inh” value in the assay with GRK1 is recorded as 0%; in the assay on GRK2 it was 0%; with GRK3 it was 0%; in the assay with GRK4, 27%; in the assay with GRK7 it was 0%; with GSK3A it was 20%. The “%Inh” value in the assay on GSK3B (setting [1]) is listed as 14%; with HASPIN, 0%; with HCK, 0%; in the assay on HIPK1, 0%.
As to `Cc1ccc(O)cc1Nc1cc(C(F)(F)F)nc2ccc(-c3ccncc3)cc12` [GW630823], the “%Inh” value turned out to be 0% in the assay with GRK1; 0% in the assay on GRK2; 0% with GRK3; 0% in the assay on GRK4; 0% in the assay with GRK7; 5% with GSK3A. Further, the “%Inh” value in the assay on GSK3B (setting [1]) was found to be 0%; in the assay with HASPIN it was 0%; in the assay on HCK, 18%; in the assay on HIPK1 it was 8%.
Turning to `Clc1cc(Nc2ncnc3cc[nH]c23)ccc1OCc1ccccn1`, the “%Inh” value amounted to 15% in the assay with GRK1; 0% in the assay with GRK2; 9% in the assay on GRK3; 25% with GRK4; 14% with GRK7; 6% in the assay on GSK3A. Moreover, the “%Inh” value in the assay with GSK3B (setting [1]) is on record as 7%; with HASPIN, 0%; in the assay with HCK, 41%; in the assay with HIPK1, 28%.

The values above are taken from PMC5540273 (PLoS ONE, 2017).
